Compound activity deposited in PubChem by several laboratories.
In the library only some 2.5% were active in any assay of this set; here they are far more common.
EWS-Fli inh – inhibitors of EWS/Fli oncoprotein transcriptional activity. actives 0.67% (n = 350,000). inhibition, % at 12.6 µM. A673 NR0B1-luciferase reporter, viability-normalised;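 active means mean inhibition of at least 50% after viability correction, with every replicate also passing that limit; inconclusive means mean reaches 50% but only one of two replicates passes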;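 further: firefly luciferase signal divided by Alamar Blue viability fluorescence both relative to DMSO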
FXN GAA850 act – increases GAA850 frataxin promoter reporter activity; HEK293 lucGAA850 FXN promoter luciferase reporter, 24 h; percent of 10 µM SAHA response; activation, % at 6 µM; actives 0.56% (n = 360,000);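 active means activation above the average of all compounds screened plus 3 SD, cutoff fixed separately per campaign, cut at about 7.5% in these data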;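 further: 0% = DMSO wells and 100% = 10 µM SAHA wells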
CFTR F508del cor – correctors of CFTR F508del function in bronchial epithelial cells; CFBE cells, YFP halide quenching; stimulated with forskolin plus potentiator P3; % fluorescence drop versus neutral controls; activity (quench increase), % at 7.58 µM; actives 0.36% (n = 350,000); AID 720511;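 active means mean added fluorescence quench of at least 8% versus neutral control, with both replicates also reaching 8%; inconclusive means only one of the mean or replicate conditions met; inactive means mean below 8% and not both replicates reaching 8%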;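 further: cells transiently co-express mutant CFTR-F508del with the halide-sensitive YFP; corrector assay measuring rescue of mutant channel to the surface after 24 h compound exposure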
PAX8 reporter – PAX8 transcriptional activity inhibition; AID 652154; inhibition, % at 12.6 µM; actives 1.2% (n = 360,000); RMG-I TPO-luciferase reporter, SteadyGlo, 24 h;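 active means mean replicate inhibition at least 60% with every replicate also reaching 60%; inconclusive means only one of the two criteria is met; inactive means mean below 60% and not all replicates reaching 60%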;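 further: luciferase light reporting Pax8 driven TPO promoter activity; plate controls were median of neutral control wells for no effect and mitoxantrone controls for full effect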
Env fusion inh – blocks HIV Env-driven cell-cell fusion. HeLa-JRFL Env/CEM21 cell fusion, luciferase. inhibition, % at 12.3 µM. actives 1.1% (n = 360,000);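 active means mean replicate inhibition score of at least 50 and every replicate individually at or above 50; inconclusive means only one of the two criteria met; inactive means mean below 50 and not all replicates reaching 50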;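 further: 0% = plate neutral controls and 100% = maraviroc near 300 nM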
Active calls of the source: *; i = inactive; ? = inconclusive; nt = not tested or not shown; [ ] = remark or other dose.

SMILES	EWS-Fli inh	FXN GAA850 act	CFTR F508del cor	PAX8 reporter	Env fusion inh
O=C(c1ccc(Cl)c(Cl)c1)N1CCC(=O)N(C(COCc2cccc(Cl)c2)Cc2ccccc2)CC1 (stereo not drawn)	31.2	3.9	-3.2	?	90.7*
Cc1cc(C)nc(SCC(=O)N/N=C\C(Br)=C\c2ccccc2)n1	1.7	0.1	nt	-15.6	7.3
COc1ccc(C(=O)Nc2ccc3ccccc3c2)cc1	60.7*	-2.4	-3.8	-6.2	-195.1
COCC(=O)N1[C@H](CO)[C@H]2c3ccccc3N(C(=O)Nc3ccccc3Cl)C[C@H]21	-1.6	nt	-0.1	-0.3	nt
N#C/C(=C(/O)c1ccc([N+](=O)[O-])s1)c1nc2ccccc2[nH]1	-18.6	-3.8	3.6	19.9	?
COc1cc(/C=C2\COC/C(=C\c3cc(OC)c(OC)c(OC)c3)C2=O)cc(OC)c1OC	73.7*	-12.5	-1.5	106.1*	110.2*
CN1[C@@H]2c3ccc(-c4ccccc4)c(=O)n3C[C@@H]2[C@@H](CO)[C@@H]1C(=O)N1CCc2ccccc2C1	4.7	nt	nt	68.2*	-45.8[16.7 µM]
COc1ccc(Nc2nc(-c3cccs3)cs2)c(OC)c1	nt	5.7	nt	nt	-275.7
CCCC(=O)NC1=C(Cl)C(=O)c2ccccc2C1=O	26.8	-6.1	45.0*	103.0*	35.7
Cc1ccc(C(C)C)c(OCC(=O)Nc2ccc3c(c2)nc(CCN2CCCCC2)n3C)c1	?	1.7	3.8	83.1*	17.2
CC(C)CC#Cc1ccc([C@H]2[C@@H](CO)N3C(=O)CN(C(=O)Nc4cc(F)ccc4F)C[C@H]23)cc1	4.3	nt	-0.1	-1.4	nt
CCCCc1nnc(NC(=O)CCS(=O)(=O)c2ccc(C)cc2)s1	-23.9	-2.4	-6.7	78.8*	4.3
Cc1ccc(S(=O)(=O)N(C)C[C@@H]2Oc3ccc(NC(=O)Cn4cnnn4)cc3C(=O)N([C@@H](C)CO)C[C@@H]2C)cc1	-7.7	nt	4.5	nt	nt
Cc1ccc(S(=O)(=O)Nc2cccc3c2O[C@@H](CN(C)Cc2ccc(Oc4ccccc4)cc2)[C@@H](C)CN([C@@H](C)CO)C3=O)cc1	8.3	nt	-2.9	-15.7	35.6[16.7 µM]
O=C(Nc1ccccc1)N1CCCCN2[C@H](CO)[C@H](c3ccc(-c4ccccc4F)cc3)[C@H]2C1	19.0	nt	-1.0	-6.1	nt
C[C@@H]1CCCCO[C@H](CN(C)Cc2ccc(Cl)c(Cl)c2)[C@@H](C)CN([C@@H](C)CO)C(=O)c2cc(NC(=O)Nc3ccc(C(F)(F)F)cc3)ccc2O1	-0.1	nt	3.0	94.7*	23.6[16.7 µM]
Cc1sc2ncnc(SC(C)C(=O)N3c4ccccc4Sc4ccccc43)c2c1C (stereo not drawn)	89.9*	-1.0	nt	14.8	40.9
O=C1NC(Cc2ccccc2)c2nc3cc(F)ccc3c(=O)n2-c2cc3ccccc3cc21 (stereo not drawn)	34.3	-7.0	4.6	62.3*	-17.3
COC(=O)[C@]12C[C@H](CC(=O)NCc3cccs3)C(=O)N(CCC3=CCCCC3)C1=C[C@H](C(C)(C)C)O[C@@H]2C	21.3	nt	0.8	26.2	75.6*
COC(=O)[C@@]1(Cc2ccc(F)cc2)[C@H]2c3cc(C(=O)N(C)C)n(CCO)c3C[C@H]2CN1C(=O)c1ccccc1	-1.8	nt	6.8	-1.9	80.3*
C/C(O)=c1/c(=O)nc2cccc3c2=c1c1ccccc1c3=O	-92.8	5.0	2.9	-24.8	67.3*
CCCNC(=O)N(C)C[C@H]1Oc2cc(-c3ccccc3F)ccc2S(=O)(=O)N([C@@H](C)CO)C[C@@H]1C	5.6	nt	-0.4	-1.0	-10.4[16.7 µM]
Cc1ccc(S(=O)(=O)Nc2ccc3c(c2)CC(=O)N([C@@H](C)CO)C[C@@H](C)[C@H](CN(C)S(=O)(=O)c2ccc(C)cc2)O3)cc1	4.9	nt	-2.4	-9.5	-12.3[16.7 µM]
C[C@@H]1CN([C@H](C)CO)C(=O)c2cc(NS(=O)(=O)c3cccs3)ccc2O[C@@H](C)CCCCO[C@@H]1CN(C)Cc1ccc(C(F)(F)F)cc1	-0.6	nt	5.3	93.7*	15.3[16.7 µM]
Cc1ccc(C)c(CSc2nc3[nH]ncc3c(=O)[nH]2)c1	57.5*	-3.1	16.5*	10.9	-6.8
SMILES	EWS-Fli inh	FXN GAA850 act	CFTR F508del cor	PAX8 reporter	Env fusion inh
C[C@@H]1CN([C@H](C)CO)C(=O)c2cc(NC(=O)Cc3ccccc3)ccc2O[C@@H](C)CCCCO[C@H]1CN(C)C(=O)C1CCCCC1	8.3	nt	1.5	-18.0	-2.1[16.7 µM]
C[C@@H]1CN([C@@H](C)CO)C(=O)c2c(c3ccccc3n2C)-c2ccccc2CO[C@H]1CN(C)Cc1cccc(C(F)(F)F)c1	11.0	nt	5.0	nt	57.4*[16.7 µM]
COc1ccc(N=c2scc(-c3ccc(OC)cc3)n2CCO)cc1	nt	1.3	nt	-19.0	71.3*
COc1ccc(S(=O)(=O)Nc2ccccc2C)cc1	nt	-2.4	nt	31.5	-16.5
CCOC(=O)C1=C(C)N(C[C@@H]2CC[C@@H](Cc3ccc(-c4ccccc4)cc3)O2)C(=O)NC1c1ccc(-c2ccccc2)cc1 (stereo partly drawn)	-3.3	3.7	-2.6	-3.6	71.6*
CN1CCN(c2ccc(NC(=O)N3CCc4ccccc43)cc2)CC1	61.9*	-7.8	0.3	48.9	18.6
Cc1cccc([C@@H]2[C@@H]3C(=O)N(Cc4ccccc4)C(=O)[C@@H]3[C@]3(CC(C)C)C(=O)N(c4cccc(F)c4)C(=O)N23)c1	-7.7	-1.9	4.5	8.4	49.4
CC(CC(=O)Nc1ccc2c(c1)c(=O)n(C)n2-c1ccccc1)c1ccccc1 (stereo not drawn)	56.4*	-3.7	3.5	-6.3	-286.0
CC1Sc2n(c3ccccc3[n+]2C)N=C1c1ccccc1 (stereo not drawn)	nt	0.7	nt	67.6*	60.4*
CCc1ccc(-n2cc(-c3ccc(F)cc3)[n+]3c2SCCC3)cc1	27.5	1.1	-1.7	59.4	46.9
Cc1cc(C(=O)Nc2cccc3c2O[C@H](CN(C)Cc2ccc(-c4ccccc4)cc2)[C@H](C)CN([C@@H](C)CO)C3=O)n(C)n1	-6.8	nt	4.9	11.3	nt
O=C(Nc1ccc(Cl)cc1)Nc1nnc(-c2ccncc2)s1	nt	-2.0	nt	2.2	28.2
